Experiment [1] can be described thus: qHTS Assay for Identification of Small Molecule Antagonists for NFkB Signaling Pathway (AID 895; active = well fitted inhibition curve with a large enough effect in the signal ratio, with a control signal flat, not every such curve was filed as active; the % refers to the signal ratio; also: % is scaled to controls: 0 for no effect and ±100 for the full control effect). In short, it runs like this: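 Beta-lactamase reporter read-out (460 and 530 nm emission ratio, 405 nm excitation, 2 hrs substrate loading RT) after 5 hr stimulation with 10 pM TNF alpha in compound-treated NFkB-bla ME-180 cells in low-serum medium.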
Experiment [2] can be described thus: qHTS Assay for Identification of Small Molecule Agonists for Thrombopoietin (TPO) Signaling Pathway (AID 917). Also: potency is read from the fitted curve at half-maximal effect. The gist of the method: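 First, Ba/F3 cells with human TPO receptor were held overnight without IL-3. Next, compounds and TPO (26 pM final) were added. After 24 hrs at 37 C, luciferase detection reagent was added and luminescence measured following 10 min at room temperature.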
On the technique in general: qHTS replaces the single test concentration by a dilution series.

The target of experiment [3] is Pyruvate kinase (Leishmania mexicana) (UniProt Q27686). Put plainly: qHTS Validation Assay for Inhibitors of Leishmania Mexicana Pyruvate Kinase (AID 945).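 Also: 0% = DMSO only neutral control wells.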 In short, it runs like this:
(§1)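 Mutant LmPYK (E451W), 0.2 nM, plus 0.5 mM PEP and 0.1 mM ADP in 50 mM imidazole pH 7.2 containing 0.01% Tween 20 and 0.05% BSA. Incubated 1 h at room temperature; luminescence via PKLight, normalized to DMSO.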

For experiment [4], the target named is Pyruvate kinase PKM (Homo sapiens) (UniProt P14618). The experiment is described as follows: qHTS Assay for Activators of Human Muscle Pyruvate Kinase (AID 954; active = well fitted curve in the direction sought with a large enough effect, not every such curve was filed as active;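 also: 0% = uninhibited enzyme and -100% = no enzyme or full thiadiazolimine inhibition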). The gist of the method:
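A coupled luminescent readout tracked ATP made from ADP by purified PKM2. Final conditions included 0.1 nM enzyme, PEP and ADP at 0.5 and 0.1 mM, pH 7.2 imidazole buffer with BSA, and a one-hour room-temperature reaction.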

In experiment [5] the target is Cytochrome P450 2C19 (Homo sapiens) (UniProt P33261). Put plainly: qHTS Assay for Inhibitors and Substrates of Cytochrome P450 2C19 (AID 899). Also: nearly all actives have a fitted effect of over 60% in size. Also: potency is read from the fitted curve at half-maximal effect. The gist of the method:
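Luminescence readout of luciferin formed from 10uM Luciferin-H EGE (KM level) by 5 nM CYP2C19 in 50mM KPO4. 60 min NADPH-driven reaction at 37C after 10 min compound preincubation; data scaled to 57uM ketoconazole inhibition.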

The target of experiment [6] is Muscarinic acetylcholine receptor M1 (Rattus norvegicus) (UniProt P08482). The experiment is described as follows: qHTS Assay for Antagonists of Acetylcholine Muscarinic M1 Receptor: Kinetic Measurement of Intracellular Calcium Response (AID 943).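 Also: Fluo-4 calcium signal as peak divided by basal fluorescence over 4 min; series mostly up to about 35 µM; nearly all actives have a fitted effect of over 75% in size.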 The gist of the method: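 Quantitative HTS in CHO-M1 (rat receptor) cells: 10 min compound exposure ahead of 100 nM carbachol, Fluo-4 fluorescence followed 4 min, value expressed as peak-to-basal ratio.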

For experiment [7] the target is unchanged. Put plainly: qHTS Assay for Antagonists of Acetylcholine Muscarinic M1 Receptor: Measurement of IP-One Response (AID 944). Also: nearly all actives have a fitted effect of over 75% in size. In short, it runs like this: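 Antagonism was measured as loss of carbachol-driven (EC80) IP1 accumulation in CHO cells carrying rat M1, using a homogeneous IP-One TR-FRET kit read at 620 and 665 nm.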
Experiment [8] can be described thus: Confirmation and Secondary Assay for Modulators of Hemoglobin Beta Chain Splicing at IVS2 654 locus (AID 910).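 Also: HeLa cells stably carrying EGFP split by mutant beta-globin IVS2-654 intron; per-well total GFP intensity by laser scanning cytometry after 2-day treatment; % of control where 0% means no effect.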 The gist of the method: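 Readout: per-well total peak green fluorescence (488 nm ex, 500–520 nm em) from objects 5–250 µm, reflecting correct splicing of an EGFP-654 reporter. Compounds were applied for 2 days at 37 °C to overnight-plated HeLa EGFP-654 cells; controls were DMSO and 500 nM IVS2-654 PNA.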

A short description of experiment [9]: Confirmation and Secondary Assay for Modulators of Hemoglobin Beta Chain Splicing at IVS2 705 locus (AID 930).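 Also: HeLa cells stably expressing the EGFP-705 splicing reporter; GFP fluorescence per well restored by corrected splicing of the IVS2-705 intron in EGFP; series mostly up to about 46 µM; % of control where 0% means no effect.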 The gist of the method: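 Stable HeLa line with EGFP disrupted by mutant beta-globin intron 2 (705). Overnight attachment, then 2 days of compound at 37C, 5% CO2. Signal: peak GFP intensity summed over objects 5-250 µm.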
Experiment [10] can be described thus: qHTS Assay for Identification of Small Molecule Agonists for Hypoxia Response Element Signaling Pathway (AID 914; active = well fitted activation curve with a large enough effect in the signal ratio, with a control signal flat, not every such curve was filed as active; the % refers to the signal ratio; also: % of control where 0% means no effect). To be noted: ME-180 (cervical carcinoma) HRE-bla reporter, beta-lactamase ratio, CoCl2, 17 h; activation: stronger effect = higher value. In short, it runs like this:
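Reporter activity (beta-lactamase, CCF4 460nm/530nm ratio) in HRE-bla ME-180 cells is recorded after 17 h compound exposure with EC50 CoCl2 at 37 degrees Celsius. AC50 values come from titration data.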

Experiment [11] has as its target Pyruvate kinase (Leishmania mexicana) (UniProt Q27686). Put plainly: qHTS Validation Assay for Activators of Leishmania Mexicana Pyruvate Kinase (AID 959). The gist of the method:
as §1

Values joined by “and” are separate entries in the source; they are usually repeats but may differ in a detail not shown here. Identical values can stand only once. Records with an inconclusive call do not appear. More than one record can exist for a structure, and the calls need not agree. Active and inactive are the calls of the source. Unless noted, calls follow the shape of the dose curve; as a rule, active = well fitted curve in the direction sought with a large enough effect; inconclusive = small, poorly fitted or top-dose-only effect, or another doubt; inactive = no such curve, though single readings can be large; an effect the other way counts as inactive or inconclusive.

The results in this text go back to PubChem BioAssay (NCATS).

Pyruvate kinase PKM (Homo sapiens), sequence (P14618 whole entry, looked up): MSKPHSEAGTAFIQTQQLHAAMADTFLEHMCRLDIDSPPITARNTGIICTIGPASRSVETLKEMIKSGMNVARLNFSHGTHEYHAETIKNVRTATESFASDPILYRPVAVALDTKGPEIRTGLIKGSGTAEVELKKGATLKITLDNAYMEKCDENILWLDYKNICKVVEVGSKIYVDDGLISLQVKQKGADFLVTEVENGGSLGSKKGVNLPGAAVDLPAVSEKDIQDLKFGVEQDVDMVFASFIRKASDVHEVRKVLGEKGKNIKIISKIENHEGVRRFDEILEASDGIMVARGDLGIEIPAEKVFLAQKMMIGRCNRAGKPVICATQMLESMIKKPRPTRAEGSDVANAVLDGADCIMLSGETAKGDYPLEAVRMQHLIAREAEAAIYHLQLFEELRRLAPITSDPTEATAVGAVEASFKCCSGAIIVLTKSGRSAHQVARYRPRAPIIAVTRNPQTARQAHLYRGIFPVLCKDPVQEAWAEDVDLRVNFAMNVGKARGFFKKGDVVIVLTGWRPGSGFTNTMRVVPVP
Pyruvate kinase (Leishmania mexicana), sequence (Q27686 2-499 E452W): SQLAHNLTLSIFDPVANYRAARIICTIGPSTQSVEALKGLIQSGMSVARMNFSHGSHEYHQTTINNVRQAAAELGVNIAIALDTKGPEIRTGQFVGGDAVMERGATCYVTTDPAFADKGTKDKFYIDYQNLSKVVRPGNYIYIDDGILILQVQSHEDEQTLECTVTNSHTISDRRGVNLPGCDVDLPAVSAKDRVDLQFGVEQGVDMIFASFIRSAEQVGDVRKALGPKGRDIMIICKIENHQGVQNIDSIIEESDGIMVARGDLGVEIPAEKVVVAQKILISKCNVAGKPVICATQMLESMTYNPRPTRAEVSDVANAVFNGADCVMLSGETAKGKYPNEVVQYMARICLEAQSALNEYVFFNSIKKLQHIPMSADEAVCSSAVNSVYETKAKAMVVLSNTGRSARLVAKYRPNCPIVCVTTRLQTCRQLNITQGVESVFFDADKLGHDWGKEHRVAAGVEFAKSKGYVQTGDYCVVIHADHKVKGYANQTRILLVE
Muscarinic acetylcholine receptor M1 (Rattus norvegicus), sequence (P08482 whole entry, looked up): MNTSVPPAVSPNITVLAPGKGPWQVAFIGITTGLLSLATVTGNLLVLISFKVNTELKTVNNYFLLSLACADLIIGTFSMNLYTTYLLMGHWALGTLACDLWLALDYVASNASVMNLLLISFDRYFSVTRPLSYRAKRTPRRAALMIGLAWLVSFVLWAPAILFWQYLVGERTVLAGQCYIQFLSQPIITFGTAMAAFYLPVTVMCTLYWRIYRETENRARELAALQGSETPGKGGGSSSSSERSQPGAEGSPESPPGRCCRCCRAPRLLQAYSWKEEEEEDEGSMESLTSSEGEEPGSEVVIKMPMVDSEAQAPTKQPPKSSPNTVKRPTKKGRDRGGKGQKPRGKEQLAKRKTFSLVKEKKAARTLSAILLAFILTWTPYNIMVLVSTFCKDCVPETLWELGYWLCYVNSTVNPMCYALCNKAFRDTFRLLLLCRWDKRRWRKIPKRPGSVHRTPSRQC
Cytochrome P450 2C19 (Homo sapiens), sequence (P33261 whole entry, looked up): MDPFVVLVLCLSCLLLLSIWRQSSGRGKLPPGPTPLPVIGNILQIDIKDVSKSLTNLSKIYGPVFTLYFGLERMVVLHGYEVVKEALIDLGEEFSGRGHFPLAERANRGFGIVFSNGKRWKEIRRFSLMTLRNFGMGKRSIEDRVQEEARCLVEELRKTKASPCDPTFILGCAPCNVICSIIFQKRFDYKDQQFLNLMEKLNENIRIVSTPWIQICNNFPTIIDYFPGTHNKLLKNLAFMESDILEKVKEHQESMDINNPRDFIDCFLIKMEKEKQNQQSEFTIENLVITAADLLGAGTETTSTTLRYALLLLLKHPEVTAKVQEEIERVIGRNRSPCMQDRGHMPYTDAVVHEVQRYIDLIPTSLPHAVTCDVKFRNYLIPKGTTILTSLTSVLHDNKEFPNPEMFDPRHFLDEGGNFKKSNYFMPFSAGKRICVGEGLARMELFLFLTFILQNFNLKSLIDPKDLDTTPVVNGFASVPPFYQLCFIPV

Consider `Clc1nccc2c1ccc1ccccc12`, for which the Potency entry in experiment [1], in experiment [2] and in experiment [3] was “inactive” each time. For the same compound, the compound was classed as inactive in [4].

Turning to `Cn1ccnc1`, the Potency entry in [5], in [2], in experiment [6], in [7] and in experiment [3] was “inactive” in each case. Further, in experiment [4], the compound was classed as inactive.

Take `O=C(O)/C=C/c1ccc(O)c(O)c1`: the Potency entry in [8], in [2], in experiment [6], in experiment [7] and in experiment [3] was “inactive” throughout. The result in experiment [9] and in experiment [4] was inactive.

With `O=C(O)c1ccccc1Nc1cccc(OCc2ccc3ccccc3n2)c1`, the Potency result in experiment [5] is “inactive and 5.01 µM (active)”. The Potency result in [6], in [7] and in [3] was “inactive” throughout. Besides, the call in experiment [4] was inactive.

Turning to `O=C(O)c1ccccc1Nc1ccccc1`, the Potency entry in experiment [8], in [2], in [6], in experiment [7] and in [3] was “inactive” throughout. The compound was called inactive in experiment [9] and in experiment [4].

For the compound `COCc1nc2c([nH]1)c(=O)n(C)c(=O)n2CC(C)C`, the Potency result in experiment [5], in experiment [2], in experiment [6], in experiment [7] and in [3] was “inactive” throughout. In experiment [4], the outcome was inactive.

For `Oc1cc(O)c2c(c1)O[C@H](c1ccc(O)c(O)c1)[C@@H](O)C2`, in experiment [5], the Potency entry was “inactive”.

`Cn1cc(C(=O)OCC2CCN(CCNS(C)(=O)=O)CC2)c2ccccc21`: the Potency entry in [5], in experiment [2], in experiment [7] and in experiment [3] was “inactive” throughout. Also, in experiment [10], the activation was 26.2% (inactive). For the same compound, the result in experiment [4] was inactive.

Take `C=C(C)C1CC=C(C(=O)O)CC1` (configuration not stated): the Potency result in experiment [8] was “inactive”. Besides, in [9], the compound was classed as inactive.

As to `O=C1Cc2c([nH]c3ccc(Br)cc23)-c2ccccc2N1`, the Potency entry in experiment [5], in experiment [6] and in experiment [11] was “inactive” each time. In experiment [2], the Potency is 0.158 µM (active). Besides, in [4], the compound was classed as inactive.

Take `O=[N+]([O-])c1cccc2c(Br)[nH]nc12`: the Potency entry in experiment [8], in [2] and in experiment [3] was “inactive” each time. For the same compound, the compound was classed as inactive in [9] and in [4].

For the compound `NC1CONC1=O` (configuration not stated), the Potency entry in [8] was “inactive”. For the same compound, the compound was classed as inactive in experiment [9].

Take `O=C1OC(=O)C2C3CCC(O3)C12` (configuration not stated): the Potency result in experiment [8] was “inactive”. In addition, in experiment [9], the result was inactive.

Regarding `NCCCCN`, the Potency result in experiment [8], in experiment [2], in experiment [6], in experiment [7] and in experiment [3] was “inactive” throughout. For the same compound, the outcome in experiment [9] and in [4] was inactive.

As for `CCCc1c(-c2ccc(O)cc2)nn(-c2ccc(O)cc2)c1-c1ccc(O)cc1`, the Potency in [5] is 10 µM (active). The Potency result in [6] and in experiment [3] was “inactive” in each case. Also, the call in experiment [4] was inactive.

Regarding `CC(C)Cn1c(=O)n(C)c(=O)c2[nH]cnc21`, the Potency entry in [8], in experiment [2], in [6], in experiment [7] and in experiment [3] was “inactive” throughout. Further, the compound was called inactive in [9] and in experiment [4].

Consider `O=C(O)c1cc2cc(F)ccc2[nH]1`, for which the Potency result in [5], in [8], in experiment [2], in experiment [6], in experiment [7] and in experiment [3] was “inactive” each time. In addition, the call in experiment [9] and in [4] was inactive.

Take `O=c1cc(-c2ccccc2)[nH]c2nc(Cl)ccc12`: the Potency entry in [5], in experiment [2], in experiment [6], in experiment [7] and in experiment [3] was “inactive” each time. In experiment [4], the result was inactive.

For `NC(N)=NC(N)=Nc1ccccc1`, the Potency result in experiment [5], in experiment [8], in [2], in [6], in experiment [7] and in experiment [3] was “inactive” throughout. Besides, the outcome in experiment [9] and in experiment [4] was inactive.

As to `CC(=O)NNC(=O)N1Cc2ccccc2Oc2ccc(Cl)cc21`, the Potency result in experiment [5] and in experiment [3] was “inactive” each time. In [4], the compound was classed as inactive.

For the compound `OC1(c2ccc(Cl)cc2)CCN(Cc2c[nH]c3ccccc23)CC1`, the Potency entry in [5] and in experiment [3] was “inactive” each time. For the same compound, in experiment [4], the result was inactive.

Regarding `O=c1[nH]c(=O)c2nc3ccccc3nc2[nH]1`, the Potency entry in experiment [5], in experiment [2], in [6], in experiment [7] and in experiment [3] was “inactive” each time. For the same compound, in [4], the result was inactive.

For the compound `Nc1nc2ccc(Cl)cc2c2nc(-c3ccco3)nn12`, the Potency result in experiment [5], in [6], in [7] and in experiment [3] was “inactive” throughout. For the same compound, the result in experiment [4] was inactive.

In the case of `NCCCCN=C(N)N`, the Potency entry in experiment [8], in experiment [2], in [6], in [7] and in [3] was “inactive” each time. In addition, the compound was called inactive in experiment [9] and in experiment [4].

With `CC(=O)N[C@@H](Cc1c[nH]c2ccccc12)C(=O)OCc1cc(C(F)(F)F)cc(C(F)(F)F)c1`, in experiment [5], the Potency was 7.94 µM (active). Also, the Potency result in experiment [6], in experiment [7] and in experiment [3] was “inactive” in each case. The outcome in experiment [4] was inactive.
